Records with an inconclusive call do not appear. Calls of active or inactive are those of the source. Unless noted, calls come from the whole dose curve; as a rule, active = well fitted curve in the direction sought with a large enough effect in the repeat runs; inconclusive = weak or mixed curves; inactive = no such curve, though single readings can be large; an effect the other way counts as inactive or inconclusive.
Legend:
[1] = qHTS assay to identify aromatase inhibitors - cell viability counter screen (AID 743084);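 note: cells stimulated with testosterone during compound exposure; nearly all actives have a fitted effect of over 55% in size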
[2] = biological target: Aryl hydrocarbon receptor (Homo sapiens) (UniProt P35869); experiment: qHTS assay to identify small molecule that activate the aryl hydrocarbon receptor (AhR) signaling pathway (AID 743085);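 note: HG2L7.5c1 human HepG2 liver cells with stably integrated DRE-driven firefly reporter; series mostly up to about 70 µM; nearly all actives have a fitted effect of over 15% in size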
How it was run: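 Luminescence (ONE-Glo) from a dioxin-responsive-element luciferase reporter in HG2L7.5c1 HepG2 cells after 24 hr compound exposure at 37C; viability measured by CellTiter-Fluor fluorescence beforehand.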

[3] = qHTS assay to identify small molecule that activate the aryl hydrocarbon receptor (AhR) signaling pathway - cell viability counter screen (AID 743086);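 note: HepG2 liver cells carrying the AhR DRE luciferase reporter; series mostly up to about 70 µM; nearly all actives have a fitted effect of over 45% in size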
How it was run: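 HepG2-AhR-luc (HG2L7.5c1) cells, 4000/well, treated 24 h at 37 C with compound; viability measured as CellTiter-Fluor fluorescence after 30 min in the same wells as the luciferase read.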

[4] = biological target: Peroxisome proliferator-activated receptor gamma (Homo sapiens) (UniProt P37231); experiment: qHTS assay to identify small molecule agonists of the peroxisome proliferator-activated receptor gamma (PPARg) signaling pathway (AID 743094; active = well fitted activation curve with a large enough effect in the signal ratio in the repeat runs, not every such curve was filed as active; the % refers to the signal ratio)
How it was run: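 HEK293H PPARg-bla cells, 5 h settle at 37C/5% CO2; compound (DMSO) 17 h, 37C; B/G FRET substrate 1 h RT; fluorescence intensity read-out. qHTS format.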

[5] = biological target: Peroxisome proliferator-activated receptor gamma (Homo sapiens) (UniProt P37231); experiment: qHTS assay to identify small molecule antagonists of the peroxisome proliferator-activated receptor gamma (PPARg) signaling pathway (AID 743191; calls by dose curve; note: series mostly up to about 63 µM; nearly all actives have a fitted effect of over 30% in size)
How it was run: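 GeneBLAzer PPARg UAS-bla HEK293H cells, 5 h post-plating, exposed to compounds 17 h at 37C. LiveBLAzer B/G FRET substrate added for 1 h at room temperature; beta-lactamase reporter read by fluorescence intensity.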

[6] = qHTS assay to identify small molecule antagonists of the peroxisome proliferator-activated receptor gamma (PPARg) signaling pathway - cell viability counter screen (AID 743194); note: nearly all actives have a fitted effect of over 55% in size; note: potency is the fitted concentration of half-maximal effect
How it was run: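 Cytotoxicity counter screen in PPARg-bla HEK293H cells, same wells as reporter assay. Compounds plus 50 nM rosiglitazone (final) for 17 h at 37 C, then viability read by CellTiter-Glo luminescence.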

[7] = qHTS assay for small molecule agonists of the antioxidant response element (ARE) signaling pathway (AID 743202; active = well fitted activation curve with a large enough effect in the signal ratio in the repeat runs, not every such curve was filed as active; the % refers to the signal ratio; note: potency is the fitted concentration of half-maximal effect)
How it was run: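 HepG2 ARE-bla cells; 16 h treatment at 37 C; FRET-based beta-lactamase fluorescence read after 2 h substrate incubation at room temperature.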

[8] = qHTS assay for small molecule agonists of the antioxidant response element (ARE) signaling pathway - cell viability counter screen (AID 743203; calls by dose curve; note: nearly all actives have a fitted effect of over 55% in size)
How it was run: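 Luminescence read-out (CellTiter-Glo, 30 min at room temperature) measured cell viability in the same wells as the ARE beta-lactamase reporter. HepG2 ARE-bla cells were treated with compounds for 16 hrs at 37C/5% CO2.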

[9] = qHTS assay for small molecule activators of the heat shock response signaling pathway - cell viability counter screen (AID 743209); note: nearly all actives have a fitted effect of over 50% in size
How it was run: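 HSE-bla HeLa; 1500 cells/well; overnight 37 C, 5% CO2; compound 5 h 37 C; LiveBLAzer B/G substrate 2.5 h RT; CellTiter-Glo 30 min RT; luminescence.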

[10] = qHTS assay for small molecule activators of the heat shock response signaling pathway (AID 743210; active = well fitted activation curve with a large enough effect in the signal ratio in the repeat runs, with a control signal flat, not every such curve was filed as active; the % refers to the signal ratio;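 note: HeLa cells with beta-lactamase reporter driven by heat shock elements; series mostly up to about 63 µM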)
How it was run: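 Following overnight attachment, HSE-bla HeLa cells received test compounds for 5 h at 37 C; beta-lactamase activity was then detected via FRET substrate fluorescence.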
% is set by controls: 0 for no effect and ±100 for the full control effect.

Chain of Peroxisome proliferator-activated receptor gamma (Homo sapiens) (P37231 whole entry, looked up): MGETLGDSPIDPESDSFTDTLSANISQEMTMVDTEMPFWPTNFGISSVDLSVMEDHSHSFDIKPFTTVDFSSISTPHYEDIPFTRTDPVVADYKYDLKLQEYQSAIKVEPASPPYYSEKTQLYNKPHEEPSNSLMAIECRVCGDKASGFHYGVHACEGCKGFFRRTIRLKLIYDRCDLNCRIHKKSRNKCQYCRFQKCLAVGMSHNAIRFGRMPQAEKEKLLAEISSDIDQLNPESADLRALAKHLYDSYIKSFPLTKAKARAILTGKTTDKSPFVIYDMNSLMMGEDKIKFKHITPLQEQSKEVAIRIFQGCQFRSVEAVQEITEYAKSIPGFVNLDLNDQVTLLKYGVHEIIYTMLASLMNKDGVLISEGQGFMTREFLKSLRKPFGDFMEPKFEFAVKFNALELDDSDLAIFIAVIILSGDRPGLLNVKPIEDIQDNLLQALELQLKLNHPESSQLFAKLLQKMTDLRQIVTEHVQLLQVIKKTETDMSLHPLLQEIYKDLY
Chain of Aryl hydrocarbon receptor (Homo sapiens) (P35869 whole entry, looked up): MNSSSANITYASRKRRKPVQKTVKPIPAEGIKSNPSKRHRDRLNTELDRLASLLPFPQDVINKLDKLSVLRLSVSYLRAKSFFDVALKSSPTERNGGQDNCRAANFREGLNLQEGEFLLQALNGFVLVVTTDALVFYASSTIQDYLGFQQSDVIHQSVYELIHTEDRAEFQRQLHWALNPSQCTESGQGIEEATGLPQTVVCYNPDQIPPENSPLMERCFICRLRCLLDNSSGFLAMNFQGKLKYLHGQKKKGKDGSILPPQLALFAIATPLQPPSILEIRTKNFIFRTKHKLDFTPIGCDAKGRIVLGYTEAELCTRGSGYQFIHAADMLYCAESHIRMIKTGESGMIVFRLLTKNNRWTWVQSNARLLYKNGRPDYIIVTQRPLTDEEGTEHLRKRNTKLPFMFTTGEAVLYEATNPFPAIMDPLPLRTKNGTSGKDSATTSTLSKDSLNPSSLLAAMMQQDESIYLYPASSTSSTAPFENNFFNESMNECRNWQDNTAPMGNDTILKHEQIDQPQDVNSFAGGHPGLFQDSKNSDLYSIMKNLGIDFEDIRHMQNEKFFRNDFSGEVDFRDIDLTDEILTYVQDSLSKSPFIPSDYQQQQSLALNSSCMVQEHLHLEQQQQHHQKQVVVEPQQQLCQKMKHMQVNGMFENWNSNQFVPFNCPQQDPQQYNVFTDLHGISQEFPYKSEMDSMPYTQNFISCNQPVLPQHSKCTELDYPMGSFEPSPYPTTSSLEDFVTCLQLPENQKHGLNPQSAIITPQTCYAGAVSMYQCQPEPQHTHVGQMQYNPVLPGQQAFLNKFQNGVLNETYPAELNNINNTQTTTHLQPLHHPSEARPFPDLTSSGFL

CC(=O)Nc1ccc(N)cc1
inactive: Potency [1] | Potency [2] | Potency [3] | Potency [4] | Potency [5] | Potency [6] | Potency [7] | Potency [8] | Potency [9]

CO[C@H]1O[C@H](CO)[C@@H](O)[C@H](O)[C@H]1O
inactive: Potency [1] | Potency [2] | Potency [3] | Potency [4] | Potency [5] | Potency [6] | Potency [7] | Potency [8] | Potency [10]

[O]=[Bi]
inactive: activity change, negative = cytotoxicity [1] -5.72% [at 8.47 µM] | activation [2] -0.231% [at 8.47 µM] | viability change, negative = cytotoxic [3] -5.07% [at 8.47 µM] | activation [4] -4.02% [at 7.08 µM] | ratio activity, negative = inhibition [5] 6.53% [at 5.95 µM] | activity change, negative = cytotoxicity [6] -1.71% [at 5.95 µM] | activation [7] -9.19% [at 8.36 µM] | viability change, negative = cytotoxic [8] -0.248% [at 8.36 µM] | activity change, negative = cytotoxicity [9] 0.948% [at 5.95 µM]

CN1CCCN=C1/C=C/c1cccs1
inactive: Potency [1] | Potency [2] | Potency [3] | Potency [4] | Potency [5] | Potency [6] | Potency [8] | Potency [9] | Potency [10]

O=C(Nc1ccc([N+](=O)[O-])cc1)Nc1ccc([N+](=O)[O-])cc1
inactive: Potency [1] | Potency [2] | Potency [3] | Potency [4] | Potency [5] | Potency [9] | Potency [10]
active: Potency [6] 1330 nM | Potency [7] 2660 nM

CCC(C)=O
inactive: Potency [1] | Potency [2] | Potency [3] | Potency [4] | Potency [5] | Potency [6] | Potency [7] | Potency [8] | Potency [9] | Potency [10]

CCOC(=N)CC(=O)OCC
inactive: Potency [1] | Potency [2] | Potency [3] | Potency [4] | Potency [5] | Potency [6] | Potency [7] | Potency [8] | Potency [9] | Potency [10]

O=C(NCCCN1CCOCC1)c1ccc(Cl)cc1
inactive: Potency [1] | Potency [2] | Potency [3] | Potency [4] | Potency [5] | Potency [6] | Potency [7] | Potency [8] | Potency [9] | Potency [10]

C=CCCCCCCCCCCCCCCCC
inactive: activity change, negative = cytotoxicity [1] 17.8% [at 8.47 µM] | activation [2] -0.177% [at 8.47 µM] | viability change, negative = cytotoxic [3] -2.48% [at 8.47 µM] | activation [4] -3.71% [at 7.08 µM] | ratio activity, negative = inhibition [5] 1.33% [at 5.95 µM] | activity change, negative = cytotoxicity [6] 1.33% [at 5.95 µM] | viability change, negative = cytotoxic [8] -4.17% [at 8.36 µM] | activity change, negative = cytotoxicity [9] 11.1% [at 5.95 µM] | activation [10] -2.33% [at 5.95 µM]

CCCCCCCCCCCCCCC[C@H](O)[C@@H](N)CO
inactive: Potency [1] | Potency [2] | Potency [3] | Potency [4] | Potency [5] | Potency [6] | Potency [8] | Potency [9]

Cc1cnc(C)c(C)n1
inactive: Potency [1] | Potency [2] | Potency [3] | Potency [4] | Potency [5] | Potency [6] | Potency [7] | Potency [8] | Potency [9] | Potency [10]

ON(Cc1ccccc1)Cc1ccccc1
inactive: Potency [1] | Potency [2] | Potency [3] | Potency [4] | Potency [5] | Potency [6] | Potency [7] | Potency [8] | Potency [9]

O=C(O)c1cccc(O)c1
inactive: Potency [1] | Potency [2] | Potency [3] | Potency [4] | Potency [5] | Potency [6] | Potency [7] | Potency [8] | Potency [9] | Potency [10]

CCC1(C)CC(=O)NC1=O (configuration not stated)
inactive: Potency [1] | Potency [2] | Potency [3] | Potency [4] | Potency [5] | Potency [6] | Potency [7] | Potency [8] | Potency [9] | Potency [10]

c1ccc(COCc2ccccc2)cc1
inactive: Potency [1] | Potency [2] | Potency [3] | Potency [4] | Potency [5] | Potency [6] | Potency [7] | Potency [8] | Potency [9] | Potency [10]

CC(=O)Nc1ccccc1C
inactive: Potency [1] | Potency [2] | Potency [3] | Potency [4] | Potency [5] | Potency [6] | Potency [7] | Potency [8] | Potency [9] | Potency [10]

CCOC(=O)c1ccccc1C
inactive: Potency [1] | Potency [2] | Potency [3] | Potency [4] | Potency [5] | Potency [6] | Potency [8] | Potency [9] | Potency [10]

CCC(C(=O)OCCN(CC)CC)c1ccccc1 (configuration not stated)
inactive: Potency [1] | Potency [2] | Potency [3] | Potency [4] | Potency [5] | Potency [6] | Potency [7] | Potency [8] | Potency [10]

O=C1NCCN1
inactive: Potency [1] | Potency [2] | Potency [3] | Potency [4] | Potency [5] | Potency [6] | Potency [7] | Potency [8] | Potency [9]

Cc1cc(C(=C2C=CC(=Nc3ccc(S(=O)(=O)O)cc3S(=O)(=O)O)C=C2)c2ccc(Nc3ccc(S(=O)(=O)O)cc3)cc2)ccc1N
inactive: Potency [1] | Potency [2] | Potency [3] | Potency [4] | Potency [5] | Potency [6] | Potency [7] | Potency [8] | Potency [9] | Potency [10]

CC(C)CCCCCCOC(=O)CCCCC(=O)OCCCCCCC(C)C
inactive: Potency [1] | Potency [2] | Potency [3] | Potency [4] | Potency [5] | Potency [6] | Potency [8] | Potency [9] | Potency [10]

CC1CN(c2cc3c(cc2F)c(=O)c(C(=O)O)cn3-c2ccc(F)cc2F)CCN1 (configuration not stated)
inactive: Potency [1] | Potency [2] | Potency [3] | Potency [4] | ratio activity, negative = inhibition [5] 15.7% [at 5.95 µM] | activity change, negative = cytotoxicity [6] 5.03% [at 5.95 µM] | activation [7] 0.815% [at 8.36 µM] | viability change, negative = cytotoxic [8] -0.948% [at 8.36 µM] | activity change, negative = cytotoxicity [9] -28.5% [at 5.95 µM] | activation [10] 0.895% [at 5.95 µM]

OC/C(Br)=C(\Br)CO
inactive: Potency [1] | Potency [2] | Potency [3] | Potency [4] | Potency [5] | Potency [6] | Potency [7] | Potency [8] | Potency [9] | Potency [10]
